TIM10 inh: inhibits growth of TIM10 yeast strain; S. cerevisiae TIM10 strain growth, BacTiter-Glo luminescence, 24 h; inhibition, % at 10 µM; actives 1.4% (n = 330,000);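 active = inhibition of 40% or more at the single tested concentration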;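 also: wild-type TIM10 isogenic control strain grown at permissive 25 °C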
tim10-1 inh: growth inhibitors of tim10-1 mutant yeast | S. cerevisiae tim10-1 ts strain growth, BacTiter-Glo, 24 h | inhibition, % at 20 µM | actives 2.2% (n = 330,000) | AID 463190;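 active = inhibition of at least 40%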;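 also: mutant grown at 25 °C; 0% = DMSO wells with yeast and 100% = wells holding no yeast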
CR mimetic SO: caloric restriction mimetics inhibiting age-related superoxide in yeast. superoxide response (% of plate mean), % at 10 µM. actives 0.18% (n = 330,000). S. cerevisiae aged cells, superoxide DHE fluorescence; hits give low values;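 active = superoxide response under a set limit, about three screen SD below normal, cut at about 65% in these data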;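 also: yeast aged for seven days with compound at 30 °C before DHE staining; 100% = average MFI of all compound-treated wells on the plate with controls excluded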
tim23-1 inh: growth inhibitors of tim23-1 mutant yeast. S. cerevisiae tim23-1 growth, BacTiter-Glo luminescence, 24 h. inhibition, % at 20 µM. actives 1.3% (n = 330,000). AID 463212;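 active = growth inhibition of the mutant yeast at or above 50%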;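 also: temperature-sensitive mutant grown at 25 °C; plate controls were DMSO-treated mutant yeast for no effect and medium wells lacking yeast for full effect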
NALP3 yeast inh: inhibitors of NALP3 inflammasome in yeast; Yeast reconstituted NLRP3/ASC/caspase-1, beta-gal luminescence, 24 h; inhibition, % at 10 µM; actives 0.39% (n = 330,000);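 active = inhibition of 50% or more; inactive = inhibition below 50%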;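 also: plate controls were induced DMSO wells for no effect and uninduced yeast grown without galactose for full effect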
TIM10 conf: TIM10 yeast growth inhibition, confirmed; S. cerevisiae tim10 strain growth, BacTiter-Glo luminescence, 24 h; actives 63% (n = 4,600); shares compounds with TIM10 inh; inhibition, % at 10 µM;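 active = inhibition of yeast growth at or above a set limit in either of two replicates at 10 µM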;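 also: this counterscreen used the strain with wild-type TIM10; 0% = yeast with DMSO and 100% = medium wells lacking yeast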
tim23-1 conf: tim23-1 yeast growth inhibition, confirmed; shares compounds with tim23-1 inh; inhibition, % at 20 µM; S. cerevisiae tim23-1 growth, BacTiter-Glo luminescence, 24 h; AID 463218; actives 83% (n = 4,400);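 active = inhibition above about 39% in either of two replicate wells at 20 µM, limit read from the data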;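 also: temperature-sensitive tim23-1 mutant grown at 25 °C; 0% = DMSO wells with yeast and 100% = medium wells without yeast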
* marks the source's active call; other numbers are inactive results. This is a sample that favours compounds with a hit; in the whole collection about 3.8% have one here.

For COc1cccc(-c2nnc3sc(C4CCCCC4)nn23)c1 the results were TIM10 inh 1.3, tim10-1 inh 24.6, CR mimetic SO 81.4, tim23-1 inh 40.4 and NALP3 yeast inh -15.5.
For O=C1/C(=C/c2cccc(Br)c2)SC(=S)N1/N=C/c1cc([N+](=O)[O-])ccc1O the results were TIM10 inh 18.1, tim10-1 inh 12.6, CR mimetic SO 107.5, tim23-1 inh 81.7*, NALP3 yeast inh 31.3 and tim23-1 conf 30.3.
O=C(N/N=C/c1cc(Br)cc(Br)c1O)c1ccncc1 was read as TIM10 inh 45.4*, tim10-1 inh 28.1, CR mimetic SO 89.1, tim23-1 inh 64.7*, NALP3 yeast inh 25.7, TIM10 conf 51.2* and tim23-1 conf 65.2*.
For CC(=O)Nc1ccc(NC(=O)c2sc3nc4n(c(=O)c3c2C)CCCCC4)cc1 the results were TIM10 inh 9.8, tim10-1 inh 13.9, CR mimetic SO 78.9, tim23-1 inh 14.5 and NALP3 yeast inh 13.7.
For COc1cc2c(cc1OC)C(c1ccc([N+](=O)[O-])cc1)NC(=O)C2 (stereo unspecified) the results were TIM10 inh 13.0, tim10-1 inh 18.8, CR mimetic SO 97.2, tim23-1 inh 13.7 and NALP3 yeast inh 4.1.
Screening Cc1ccccc1CN1CCN(Cc2ccc3cccc(F)c3n2)CC1CCO (stereo unspecified) returned TIM10 inh 0.5, tim10-1 inh 14.8, CR mimetic SO 95.2, tim23-1 inh -2.8 and NALP3 yeast inh 17.5.
Cc1[nH]c2ccccc2c1C(C#N)(C#N)C1C(=O)c2ccccc2C1=O was read as TIM10 inh 63.3*, tim10-1 inh 0.7, CR mimetic SO 153.2, tim23-1 inh 35.6, NALP3 yeast inh 27.7 and TIM10 conf 78.2*.
O=C(CCc1nc(-c2ccccc2)no1)NC1CCCCCC1 was read as TIM10 inh 11.8, tim10-1 inh 18.0, CR mimetic SO 108.0, tim23-1 inh 32.0 and NALP3 yeast inh 24.2.
Screening CCC(O)(CC)C(=O)N/N=C/c1cc(Br)cc(Br)c1O returned TIM10 inh 57.9*, tim10-1 inh 14.0, CR mimetic SO 90.7, tim23-1 inh 66.9*, NALP3 yeast inh 14.2, TIM10 conf 49.0* and tim23-1 conf 73.0*.
Screening Cn1cccc1Cc1nnc(SCC(=O)N2CCc3ccccc32)n1-c1ccc(F)cc1 returned TIM10 inh 1.9, tim10-1 inh 9.1, CR mimetic SO 99.2, tim23-1 inh 12.4 and NALP3 yeast inh 3.7.
CCOC(=O)c1cc(-c2ccncc2)nc2c1c(C)nn2C was read as TIM10 inh 45.3*, tim10-1 inh 37.3, CR mimetic SO 93.0, tim23-1 inh 53.2*, NALP3 yeast inh 24.1, TIM10 conf 41.4* and tim23-1 conf 50.8*.
Screening C[C@]12CC[C@H](O)CC1=CCC1C2CC[C@@]2(C)C1CC[C@@H]2NC(=O)[C@@H](N)Cc1ccccc1 (stereo partly specified) returned TIM10 inh 54.6*, tim10-1 inh 34.1, CR mimetic SO 106.1, tim23-1 inh 57.7*, NALP3 yeast inh 45.9, TIM10 conf 59.6* and tim23-1 conf 55.0*.
Cc1c(CCO)c(=O)[nH]n1S(=O)(=O)c1ccc(Cl)cc1Cl was read as TIM10 inh 8.2, tim10-1 inh -2.5, CR mimetic SO 100.7, tim23-1 inh -2.6 and NALP3 yeast inh 10.1.
Screening Cc1nnc(-c2ccc(Cl)cc2)nc1NCCN(C)C returned TIM10 inh 2.4, tim10-1 inh 4.8, CR mimetic SO 94.6, tim23-1 inh -6.1 and NALP3 yeast inh -2.8.
Screening Nc1c(-c2ccc(Cl)cc2)cnn1-c1cc(C(F)(F)F)cc(C(F)(F)F)c1 returned TIM10 inh -4.7, tim10-1 inh -5.3, CR mimetic SO 121.5, tim23-1 inh -1.4 and NALP3 yeast inh 1.1.
Screening CCCc1ccc(C(=O)O/N=C(\N)c2ccccn2)cc1 returned TIM10 inh 51.6*, tim10-1 inh 33.8, CR mimetic SO 101.4, tim23-1 inh 50.5*, NALP3 yeast inh 31.9, TIM10 conf 64.3* and tim23-1 conf 57.0*.
Screening O=C(NNS(=O)(=O)c1ccc(Br)cc1)c1ccncc1 returned TIM10 inh 3.9, tim10-1 inh 5.7, CR mimetic SO 72.4, tim23-1 inh 20.3 and NALP3 yeast inh -1.6.
Screening CCc1ccc(C(=O)CN2C(=O)NC3(CCCCCC3)C2=O)cc1 returned TIM10 inh 3.4, tim10-1 inh 13.0, tim23-1 inh 50.6*, NALP3 yeast inh 40.3 and tim23-1 conf 32.4.
Screening COc1ccc(C(=O)Nc2ccc3ccccc3c2)c(OC)c1 returned TIM10 inh 57.4*, tim10-1 inh 17.7, CR mimetic SO 99.7, tim23-1 inh 60.5*, NALP3 yeast inh 30.5, TIM10 conf 62.0* and tim23-1 conf 80.0*.
`CCN1C(=O)/C(=C\c2ccncc2)SC1=S` gave TIM10 inh 51.5*, tim10-1 inh 25.9, CR mimetic SO 95.1, tim23-1 inh 68.0*, NALP3 yeast inh -7.0, TIM10 conf 39.2* and tim23-1 conf 14.8.
COC(=O)c1c(NC(NC(=O)C(C)C)C(Cl)(Cl)Cl)sc2c1CCCC2 (stereo unspecified) was read as TIM10 inh 25.6, tim10-1 inh -4.6, CR mimetic SO 100.5, tim23-1 inh 16.7 and NALP3 yeast inh 6.1.
CCCCCCCCC1CC(C(=O)Nc2ccccc2)C(=O)O1 (stereo unspecified) was read as TIM10 inh 12.9, tim10-1 inh 19.9, CR mimetic SO 113.5, tim23-1 inh 17.0 and NALP3 yeast inh 27.5.
O=C(NC12CC3CC(CC(C3)C1)C2)c1ccc(-c2ccc(Br)cc2)o1 was read as TIM10 inh 48.7*, tim10-1 inh 30.3, CR mimetic SO 106.4, tim23-1 inh 25.9, NALP3 yeast inh -6.2 and TIM10 conf 54.4*.
CNS(=O)(=O)c1c(C)cc(C)c(N(C)S(=O)(=O)c2ccccc2)c1C was read as TIM10 inh 9.5, tim10-1 inh 4.6, CR mimetic SO 93.6, tim23-1 inh 18.8 and NALP3 yeast inh -2.1.
FC(F)(F)c1cccc(NC(=S)NCc2ccccc2)c1 was read as TIM10 inh 46.7*, tim10-1 inh 35.2, CR mimetic SO 109.7, tim23-1 inh 32.5, NALP3 yeast inh -1.2 and TIM10 conf 49.0*.
Screening CC(Cc1nnc(N)s1)c1ccccc1 (stereo unspecified) returned TIM10 inh 6.5, tim10-1 inh -4.4, CR mimetic SO 98.3, tim23-1 inh 6.7 and NALP3 yeast inh -1.3.
